Reference: PubChem BioAssay (NCI)
Compounds without any hit were thinned out: in the full panel of roughly 79,000, 15% have a hit. Activity calls are given as the source filed them. Cut-off read from the data, not from the text of the source: active = growth inhibition above about 70%; inactive = the rest.

Experiments:
[1] = NCI Yeast Anticancer Drug Screen. Data for the rad52 strain (AID 147);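 note: 0% = growth of vehicle-treated control cultures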; conditions: S. cerevisiae rad52 mutant growth inhibition, stronger effect = higher value
How it was run: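 Screen used a yeast mutant impaired in DNA repair. After compound exposure, growth was measured. Values reflect inhibition compared with vehicle-treated cells.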

[2] = NCI Yeast Anticancer Drug Screen. Data for the wt1 strain (AID 149);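 note: 0% = growth of vehicle-treated wt1 cultures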; conditions: S. cerevisiae wt1 strain (SPY 50644) growth inhibition, stronger effect = higher value
How it was run: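 Readout: yeast growth inhibition, normalised to vehicle controls, in the wt1 strain exposed to test compounds.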

[3] = NCI Yeast Anticancer Drug Screen. Data for the rad50EPP+ strain (AID 151);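 note: 0% = growth of vehicle-treated control cultures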; conditions: S. cerevisiae rad50 mutant strain, stronger effect = higher value
How it was run: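 Exposing the rad50EPP+ strain to each compound, growth was compared with vehicle-only cultures to give inhibition.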

[4] = NCI Yeast Anticancer Drug Screen. Data for the mgt1 strain (AID 153); conditions: S. cerevisiae mgt1 mutant growth inhibition, stronger effect = higher value
How it was run: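 Genetically defined yeast (mgt1) treated with compound; inhibition of growth expressed against vehicle-treated controls.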

[5] = NCI Yeast Anticancer Drug Screen. Data for the rad50 strain (AID 155);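 note: 0% = growth of vehicle-only cultures of the same strain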; conditions: S. cerevisiae rad50 strain growth inhibition, stronger effect = higher value
How it was run: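 Compounds were tested on a yeast strain with an engineered DNA damage repair alteration; the reported value is growth inhibition normalised to vehicle treatment.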

[6] = NCI Yeast Anticancer Drug Screen. Data for the mec2-1 strain (AID 157); conditions: S. cerevisiae mec2-1 strain, stronger effect = higher value
How it was run: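 Readout is yeast growth inhibition, normalised to vehicle-treated controls, in the mec2-1 strain exposed to compound.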

[7] = NCI Yeast Anticancer Drug Screen. Data for the rad14 strain (AID 159);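 note: 0% = growth of vehicle-treated control cultures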; conditions: S. cerevisiae rad14 strain growth inhibition, stronger effect = higher value
How it was run: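 Compound-treated yeast with a defined DNA-repair lesion; growth inhibition normalised to vehicle-treated cultures.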

[8] = NCI Yeast Anticancer Drug Screen. Data for the sgs1 mgt1 strain (AID 161);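 note: 0% = growth of cultures given vehicle only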; conditions: S. cerevisiae sgs1 mgt1 strain, stronger effect = higher value
How it was run: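 Growth of a repair-deficient yeast mutant was monitored after compound treatment and expressed as inhibition relative to vehicle-treated cultures.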

[9] = NCI Yeast Anticancer Drug Screen. Data for the CLN2oe strain (AID 163);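 note: 0% = growth of vehicle-only control cultures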; conditions: S. cerevisiae CLN2oe strain, stronger effect = higher value
How it was run: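 Values reflect how much compound exposure reduced yeast growth, referenced to vehicle-exposed cells. Assay organism is a strain with a defined genetic change affecting cell-cycle control.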

[10] = NCI Yeast Anticancer Drug Screen. Data for the bub3 strain (AID 167); conditions: S. cerevisiae bub3 mutant strain, stronger effect = higher value
How it was run: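 Growth of a checkpoint-deficient yeast mutant is measured after compound exposure. Values represent inhibition relative to vehicle.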

[11] = NCI Yeast Anticancer Drug Screen. Data for the wt2 strain (AID 169);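 note: 0% = growth of vehicle-treated yeast cultures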; conditions: S. cerevisiae wt2 strain growth inhibition, stronger effect = higher value
How it was run: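 Values express reduction in yeast growth under compound treatment, referenced to vehicle-treated cells.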

[12] = NCI Yeast Anticancer Drug Screen. Data for the mlh1 strain (AID 171);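 note: 0% = growth of vehicle-treated control cultures of the same strain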; conditions: S. cerevisiae mlh1 strain growth inhibition, stronger effect = higher value
How it was run: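 Steps: expose the defined-mutant yeast strain to compound; expose a parallel culture to vehicle; measure growth; express compound effect as inhibition relative to the vehicle culture.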

[13] = NCI Yeast Anticancer Drug Screen. Data for the sgs1 strain (AID 173);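 note: 0% = growth of vehicle-only control cultures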; conditions: S. cerevisiae sgs1 mutant, stronger effect = higher value
How it was run: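 Treat defined-mutant yeast with compound; measure growth; calculate inhibition relative to vehicle-treated cells.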

[14] = NCI Yeast Anticancer Drug Screen. Data for the mlh1 rad18 strain (AID 175); conditions: S. cerevisiae mlh1 rad18 strain growth inhibition, stronger effect = higher value
How it was run: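 Test agents were incubated with a yeast strain of defined genotype (DNA damage repair defect). Inhibition of growth was derived by comparison with vehicle-exposed cultures.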

[15] = NCI Yeast Anticancer Drug Screen. Data for the rad18 strain (AID 177); conditions: S. cerevisiae rad18 mutant growth inhibition, stronger effect = higher value
How it was run: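 A genetically defined yeast mutant impaired in DNA damage repair was treated with test compounds, then its growth was measured against cultures receiving vehicle alone.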

[16] = NCI Yeast Anticancer Drug Screen. Data for the cln2 rad14 strain (AID 165);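 note: 0% = growth equal to vehicle treated cultures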; conditions: S. cerevisiae cln2 rad14 strain, stronger effect = higher value
How it was run: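 Relative to vehicle controls, growth inhibition of compound-treated cln2 rad14 yeast was recorded.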

[17] = at 5.0 µM (retest, dose inferred, filed as 0.5)
[18] = at 50.0 µM (retest, dose inferred, filed as 5.0)

Measured: growth inhibition

C=C(C(=O)OC)N1C(=O)CC(C)C1=O (stereo not drawn)
inactive: [1]; at 1.2 µM 0% | [1]; at 3.7 µM 10% | [1]; at 11.0 µM 14% | [1]; at 33.0 µM 24% | [1]; at 100.0 µM 56% | [2]; at 1.2 µM 7% | [2]; at 3.7 µM 15% | [2]; at 11.0 µM 12% | [2]; at 33.0 µM 19% | [2]; at 100.0 µM 67% | [3]; at 1.2 µM -1% | [3]; at 3.7 µM 4% | [3]; at 11.0 µM 6% | [3]; at 33.0 µM 8% | [3]; at 100.0 µM -10% | [4]; at 1.2 µM 16% | [4]; at 3.7 µM 6% | [4]; at 11.0 µM 9% | [4]; at 33.0 µM 27% | [5]; at 1.2 µM 8% | [5]; at 3.7 µM 8% | [5]; [17] 14% | [5]; at 11.0 µM 13% | [5]; at 33.0 µM 14% | [5]; [18] 66% | [5]; at 100.0 µM 67% | [6]; at 1.2 µM 0% | [6]; at 3.7 µM 12% | [6]; [17] 27% | [6]; at 11.0 µM 23% | [6]; at 33.0 µM 48% | [7]; at 1.2 µM -11% | [7]; at 3.7 µM -2% | [7]; at 11.0 µM 8% | [7]; at 33.0 µM 11% | [7]; at 100.0 µM 68% | [8]; [17] 32% | [9]; at 1.2 µM -3% | [9]; at 3.7 µM 11% | [9]; at 11.0 µM 10% | [9]; at 33.0 µM 14% | [9]; at 100.0 µM 38% | [10]; at 1.2 µM 10% | [10]; at 3.7 µM 1% | [10]; [17] 21% | [10]; at 11.0 µM 9% | [10]; at 33.0 µM 25% | [11]; at 1.2 µM -41% | [11]; at 3.7 µM -26% | [11]; at 11.0 µM -17% | [11]; at 33.0 µM 50% | [12]; at 1.2 µM 2% | [12]; at 3.7 µM 4% | [12]; at 11.0 µM 6% | [12]; at 33.0 µM 42% | [13]; at 1.2 µM 0% | [13]; at 3.7 µM 12% | [13]; at 11.0 µM 21% | [13]; at 33.0 µM 40% | [13]; at 100.0 µM 67% | [14]; [17] 57% | [14]; at 50.0 µM 67.5% | [15]; at 1.2 µM -5% | [15]; at 3.7 µM 7% | [15]; at 11.0 µM 17% | [15]; at 33.0 µM 32%
active: [4]; at 100.0 µM 71% | [5]; at 50.0 µM 75.5% | [6]; [18] 85% | [6]; at 50.0 µM 80.2% | [6]; at 100.0 µM 81% | [8]; [18] 81% | [8]; at 50.0 µM 77.3% | [10]; [18] 88% | [10]; at 50.0 µM 85.5% | [10]; at 100.0 µM 80% | [11]; at 100.0 µM 87% | [12]; at 100.0 µM 80% | [14]; [18] 96% | [15]; at 100.0 µM 75%

Cc1cc(C)c(S(=O)(=O)c2ccc(Cl)cc2)c(C)c1
inactive: [1]; at 1.2 µM -3% | [1]; at 3.7 µM -4% | [1]; at 11.0 µM -2% | [1]; at 33.0 µM 7% | [1]; at 100.0 µM 29% | [2]; at 1.2 µM -5% | [2]; at 3.7 µM -10% | [2]; at 11.0 µM -16% | [2]; at 33.0 µM -14% | [2]; at 100.0 µM -4% | [3]; at 1.2 µM -1% | [3]; at 3.7 µM 9% | [3]; at 11.0 µM 20% | [3]; at 33.0 µM 13% | [3]; at 100.0 µM 21% | [4]; at 1.2 µM -7% | [4]; at 3.7 µM -8% | [4]; at 11.0 µM -14% | [4]; at 33.0 µM -13% | [4]; at 100.0 µM -3% | [5]; at 1.2 µM 0% | [5]; at 3.7 µM 3% | [5]; [17] -7% | [5]; at 11.0 µM 6% | [5]; at 33.0 µM 8% | [5]; [18] 3% | [5]; at 50.0 µM 62.4% | [5]; at 100.0 µM 49% | [6]; at 1.2 µM -5% | [6]; at 3.7 µM -10% | [6]; [17] -5% | [6]; at 11.0 µM -16% | [6]; at 33.0 µM -16% | [6]; [18] 19% | [6]; at 50.0 µM 48% | [6]; at 100.0 µM 13% | [7]; at 1.2 µM -5% | [7]; at 3.7 µM -8% | [7]; at 11.0 µM -10% | [7]; at 33.0 µM -8% | [7]; at 100.0 µM 20% | [8]; [17] -3% | [8]; [18] 17% | [16]; [17] -9% | [16]; [18] -16% | [16]; at 50.0 µM -10.4% | [10]; at 1.2 µM -3% | [10]; at 3.7 µM 4% | [10]; [17] 5% | [10]; at 11.0 µM 11% | [10]; at 33.0 µM 19% | [10]; [18] 20% | [10]; at 100.0 µM 48% | [11]; at 1.2 µM -5% | [11]; at 3.7 µM -7% | [11]; at 11.0 µM -8% | [11]; at 33.0 µM -6% | [11]; at 100.0 µM 18% | [12]; at 1.2 µM -8% | [12]; at 3.7 µM -6% | [12]; at 11.0 µM -6% | [12]; at 33.0 µM -5% | [12]; at 100.0 µM 30% | [13]; at 1.2 µM -8% | [13]; at 3.7 µM 0% | [13]; at 11.0 µM 0% | [13]; at 33.0 µM 7% | [13]; at 100.0 µM 46% | [14]; [17] -6% | [14]; [18] 1% | [14]; at 50.0 µM 35.2% | [15]; at 1.2 µM -9% | [15]; at 3.7 µM -10% | [15]; at 11.0 µM -13% | [15]; at 33.0 µM -9% | [15]; at 100.0 µM 16%
active: [8]; at 50.0 µM 77.1% | [10]; at 50.0 µM 80.9%
